Source: PubChem BioAssay AID1159580 (chemical genetic matrix, 2015)
Out of some 5,500 compounds screened, about 2,000 (36%) were called active. Inconclusive results (about 18%) are left out. No stated cut-off is given here; in the data, active means normalized growth mostly below about 0.91 (no sharp cut-off); inconclusive means no clear call, values can overlap the other calls; inactive means mostly above about 0.92. Some of the results follow.

Test: chemical genetic growth profiling, strain panel (AID 1159580);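 further: tested at 20 µM; growth read once vehicle control cultures reached saturation at 30 °C; 1 = growth at the plate median or of vehicle wells; lower values mean less growth of the strain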
Conditions: growth OD

Measured: normalized growth

O=C(/C=C/c1ccccc1)c1ccc(O)cc1
active: S. cerevisiae deletion strains, locus YJR075W, strain HOC1, hits give low values 0.681 | S. cerevisiae deletion strains, locus YKL009W, strain mrt4, hits give low values 0.829 | S. cerevisiae deletion strains, locus YKL068W, hits give low values 0.912 | S. cerevisiae deletion strains, locus YKL085W, strain MDH1 (second series), hits give low values 0.923 | S. cerevisiae deletion strains, locus YKL085W, strain MDH1, hits give low values 0.923 | S. cerevisiae deletion strains, locus YKL160W, strain elf1, hits give low values 0.144 | S. cerevisiae deletion strains, locus YKR001C, strain vps1, hits give low values 0.299 | S. cerevisiae deletion strains, locus YKR026C, strain gcn3, hits give low values 0.292 | S. cerevisiae deletion strains, locus YKR091W, strain srl3, hits give low values 0.509 | S. cerevisiae deletion strains, locus YLL001W, strain dnm1, hits give low values 0.366 | S. cerevisiae deletion strains, locus YLL026W, hits give low values 0.173 | S. cerevisiae deletion strains, locus YLL041C, strain sdh2, hits give low values 0.218 | S. cerevisiae deletion strains, locus YLR027C, strain aat2, hits give low values 0.0836 | S. cerevisiae deletion strains, locus YLR039C, strain RIC1, hits give low values 0.202 | S. cerevisiae deletion strains, locus YLR058C, strain SHM2, hits give low values 0.765 | S. cerevisiae deletion strains, locus YLR102C, strain apc9, hits give low values 0.922 | S. cerevisiae deletion strains, locus YLR221C, strain rsa3, hits give low values 0.0804 | S. cerevisiae deletion strains, locus YLR258W, strain gsy2, hits give low values 0.237 | S. cerevisiae deletion strains, locus YLR262C, strain YPT6 (second series), hits give low values 0.17 | S. cerevisiae deletion strains, locus YLR262C, strain YPT6, hits give low values 0.248 | S. cerevisiae deletion strains, locus YLR268W, strain sec22, hits give low values 0.723 | S. cerevisiae deletion strains, locus YLR320W, strain mms22, hits give low values 0.0946 | S. cerevisiae deletion strains, locus YLR330W, strain CHS5, hits give low values 0.59 | S. cerevisiae deletion strains, locus YLR342W, strain FKS1 (second series), hits give low values 0.569 | S. cerevisiae deletion strains, locus YLR342W, strain FKS1, hits give low values 0.193 | S. cerevisiae deletion strains, locus YLR357W, strain rsc2, hits give low values 0.46 | S. cerevisiae deletion strains, locus YLR370C, strain arc18, hits give low values 0.447 | S. cerevisiae deletion strains, locus YLR371W, strain rom2, hits give low values 0.714 | S. cerevisiae deletion strains, locus YLR384C, strain iki3, hits give low values 0.462 | S. cerevisiae deletion strains, locus YLR418C, strain cdc73, hits give low values 0.301 | S. cerevisiae deletion strains, locus YML016C, strain PPZ1, hits give low values 0.896 | S. cerevisiae deletion strains, locus YML032C, strain rad52, hits give low values 0.814 | S. cerevisiae deletion strains, locus YML120C, strain ndi1, hits give low values 0.0894 | S. cerevisiae deletion strains, locus YML124C, strain tub3, hits give low values 0.913 | S. cerevisiae deletion strains, locus YMR058W, strain fet3, hits give low values 0.0951 | S. cerevisiae deletion strains, locus YMR078C, strain ctf18, hits give low values 0.676 | S. cerevisiae deletion strains, locus YMR125W, strain sto1, hits give low values 0.101 | S. cerevisiae deletion strains, locus YMR129W, hits give low values 0.222 | S. cerevisiae deletion strains, locus YMR205C, strain PFK2, hits give low values 0.124 | S. cerevisiae deletion strains, locus YMR223W, strain ubp8, hits give low values 0.852 | S. cerevisiae deletion strains, locus YMR231W, strain pep5, hits give low values 0.512 | S. cerevisiae deletion strains, locus YMR263W, strain SAP30, hits give low values 0.798 | S. cerevisiae deletion strains, locus YMR307W, strain GAS1, hits give low values 0.401 | S. cerevisiae deletion strains, locus YNL067W, strain RPL9B, hits give low values 0.719 | S. cerevisiae deletion strains, locus YNL071W, strain lat1, hits give low values 0.0619 | S. cerevisiae deletion strains, locus YNL128W, strain TEP1, hits give low values 0.734 | S. cerevisiae deletion strains, locus YNL153C, strain GIM3, hits give low values 0.492 | S. cerevisiae deletion strains, locus YNL209W, strain ssb2, hits give low values 0.593 | S. cerevisiae deletion strains, locus YNL233W, strain BNI4, hits give low values 0.621 | S. cerevisiae deletion strains, locus YNL248C, strain rpa49, hits give low values 0.0935 | S. cerevisiae deletion strains, locus YNL271C, strain bni1, hits give low values 0.878 | S. cerevisiae deletion strains, locus YNL298W, strain CLA4, hits give low values 0.824 | S. cerevisiae deletion strains, locus YNL307C, strain MCK1, hits give low values 0.162 | S. cerevisiae deletion strains, locus YNL322C, strain KRE1 (second series), hits give low values 0.231 | S. cerevisiae deletion strains, locus YNL322C, strain KRE1, hits give low values 0.77 | S. cerevisiae deletion strains, locus YNR049C, strain mso1, hits give low values 0.454 | S. cerevisiae deletion strains, locus YNR052C, strain pop2, hits give low values 0.866 | S. cerevisiae deletion strains, locus YOL006C, strain TOP1, hits give low values 0.347 | S. cerevisiae deletion strains, locus YOL147C, strain pex11, hits give low values 0.706 | S. cerevisiae deletion strains, locus YOR001W, strain rrp6, hits give low values 0.189 | S. cerevisiae deletion strains, locus YOR061W, strain CKA2, hits give low values 0.877 | S. cerevisiae deletion strains, locus YOR069W, strain VPS5, hits give low values 0.827 | S. cerevisiae deletion strains, locus YOR070C, strain gyp1, hits give low values 0.26 | S. cerevisiae deletion strains, locus YOR080W, strain dia2, hits give low values 0.514 | S. cerevisiae deletion strains, locus YOR083W, strain WHI5, hits give low values 0.312 | S. cerevisiae deletion strains, locus YOR106W, strain vam3, hits give low values 0.241 | S. cerevisiae deletion strains, locus YOR136W, strain idh2, hits give low values 0.914 | S. cerevisiae deletion strains, locus YOR144C, strain elg1, hits give low values 0.88 | S. cerevisiae deletion strains, locus YOR184W, strain ser1, hits give low values 0.459 | S. cerevisiae deletion strains, locus YOR265W, strain rbl2, hits give low values 0.295 | S. cerevisiae deletion strains, locus YOR270C, strain vph1, hits give low values 0.143 | S. cerevisiae deletion strains, locus YOR290C, strain snf2, hits give low values 0.14 | S. cerevisiae deletion strains, locus YOR316C, strain cot1, hits give low values 0.917 | S. cerevisiae deletion strains, locus YPL051W, strain arl3, hits give low values 0.213 | S. cerevisiae deletion strains, locus YPL055C, strain LGE1, hits give low values 0.558 | S. cerevisiae deletion strains, locus YPL078C, strain atp4, hits give low values 0.209 | S. cerevisiae deletion strains, locus YPL106C, strain sse1, hits give low values 0.503 | S. cerevisiae deletion strains, locus YPL240C, strain hsp82, hits give low values 0.149 | S. cerevisiae deletion strains, locus YPL241C, strain CIN2, hits give low values 0.763 | S. cerevisiae deletion strains, locus YPR119W, strain clb2, hits give low values 0.905 | S. cerevisiae deletion strains, locus YPR141C, strain kar3, hits give low values 0.907 | S. cerevisiae deletion strains, locus YPR163C, strain tif3, hits give low values 0.369 | S. cerevisiae deletion strains, locus YPR167C, strain met16, hits give low values 0.898 | S. cerevisiae deletion strains, strain wtn01, hits give low values 0.78 | S. cerevisiae strains, strain wild type, hits give low values 0.518
inactive: S. cerevisiae deletion strains, locus YLR113W, strain HOG1, hits give low values 0.964 | S. cerevisiae deletion strains, locus YNL183C, strain NPR1, hits give low values 0.901 | S. cerevisiae deletion strains, locus YNL250W, strain rad50, hits give low values 0.924 | S. cerevisiae deletion strains, locus YOL012C, strain htz1 0.327 | S. cerevisiae deletion strains, locus YOR231W, strain MKK1, hits give low values 0.948 | S. cerevisiae deletion strains, locus YPL256C, strain CLN2, hits give low values 0.978
